{
  "source": "PubChem BioAssay AID1851",
  "about": "(National Center for Advancing Translational Sciences (NCATS), 2009)",
  "note": "The campaign covered roughly 16,000 compounds. About 5,700 (36%) were called active. About 24% were inconclusive and are not listed. Some of the results follow. A number with no mark means an inactive call. Calls come from the whole dose curve; as a rule, active = well fitted curve in the direction sought with a large enough effect; inconclusive = small, poorly fitted or top-dose-only effect, or effect the other way; inactive = no such curve, though single readings can be large or run the other way. % is set by controls: 0 for no effect and ±100 for the full control effect.",
  "data": [
    {"target": "Cytochrome P450 1A2 (Homo sapiens) (UniProt P05177)", "sequence (P05177 whole entry, looked up)": "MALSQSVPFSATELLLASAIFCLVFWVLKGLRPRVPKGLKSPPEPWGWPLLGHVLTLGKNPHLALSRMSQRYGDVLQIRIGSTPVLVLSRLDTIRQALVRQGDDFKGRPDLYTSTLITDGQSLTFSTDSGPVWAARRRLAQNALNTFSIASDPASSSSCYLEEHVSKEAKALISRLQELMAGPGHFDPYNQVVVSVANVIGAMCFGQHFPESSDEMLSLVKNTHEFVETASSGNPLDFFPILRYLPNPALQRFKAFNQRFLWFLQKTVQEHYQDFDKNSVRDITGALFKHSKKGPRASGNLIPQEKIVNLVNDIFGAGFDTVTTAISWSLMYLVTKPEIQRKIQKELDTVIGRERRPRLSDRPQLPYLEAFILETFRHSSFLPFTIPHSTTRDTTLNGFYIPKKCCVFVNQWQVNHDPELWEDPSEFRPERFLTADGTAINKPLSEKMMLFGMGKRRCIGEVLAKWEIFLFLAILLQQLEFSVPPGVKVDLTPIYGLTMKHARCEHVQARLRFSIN", "assay": "Cytochrome panel assay with activity outcomes", "details": "recombinant CYP, pro-luciferin dealkylation, luminescence, p450-cyp1a2; series mostly up to 57.1 µM", "values": [
      {"smiles": "O=S(=O)(Nc1ccc2oc(-c3ccccc3)nc2c1)c1ccccc1", "AC50": "5.01 µM (active)"},
      {"smiles": "CCCC[C@@H]1C[C@H]1C(NC(=O)c1ccco1)c1ccccc1", "note": "(stereo partly drawn)", "AC50": "2 µM (active)"},
      {"smiles": "COc1ccc(C2C(C(=O)c3ccco3)=C(O)C(=O)N2Cc2cccnc2)cc1OC", "note": "(stereo not drawn)", "AC50": "inactive"},
      {"smiles": "COc1cc2nc(N3CCN(C(=O)c4ccco4)CC3)nc(N)c2cc1OC", "AC50": "inactive"},
      {"smiles": "N#Cc1cccc(-c2cc(NCc3ccccc3)ncn2)c1", "AC50": "1 µM (active)"},
      {"smiles": "S=c1c2[nH]cnc2ncn1CCSc1ncnc2nc[nH]c12", "activity, negative = inhibition": "-16.9% [at 11.4 µM]"},
      {"smiles": "C[C@H](NCCc1ccc(O)cc1)[C@@H](O)c1ccc(O)cc1", "AC50": "inactive"},
      {"smiles": "Cn1c(=O)c2[nH]c(-c3ccccc3)nc2n(C)c1=O", "AC50": "2 µM (active)"},
      {"smiles": "CCOC(=O)CSC1=C(C#N)C(c2sccc2C)C(C(C)=O)=C(C)N1", "note": "(stereo not drawn)", "AC50": "1.58 µM (active)"},
      {"smiles": "CCOC(=O)Nc1nc(-c2ccccc2)c(C)s1", "AC50": "0.2 µM (active)"},
      {"smiles": "CCN(CC)CCc1nc(-c2ccccc2)no1", "AC50": "5.01 µM (active)"},
      {"smiles": "O=C(c1ccncc1)N1CCC2(CCCN(Cc3ccccc3)C2)CC1", "AC50": "inactive"},
      {"smiles": "Cc1ccccc1NC(=O)OCc1cn(-c2ccc(Cl)cc2)nn1", "AC50": "0.447 µM (active)"},
      {"smiles": "O=C(Nc1ccc2oc(=O)c(C(=O)O)cc2c1)Oc1ccccc1", "activity, negative = inhibition": "-15.3% [at 2.29 µM]"},
      {"smiles": "C=CCn1c(C)c(C(C)=O)c(N2CCN(c3ccccc3)CC2)nc1=S", "AC50": "inactive"},
      {"smiles": "Cn1c(=O)c(-c2ccccc2)nc2cnc(Nc3ccccc3)nc21", "AC50": "15.8 µM (active)"},
      {"smiles": "CN(C(=O)c1ccncc1)c1ccccc1", "activity, negative = inhibition": "-13.8% [at 11.4 µM]"},
      {"smiles": "Fc1cccc(/C=N\\N=C/c2cccc(F)c2)c1", "AC50": "0.2 µM (active)"},
      {"smiles": "NC(=O)CNC(=O)[C@@H]1CC2(CC(c3cccc([N+](=O)[O-])c3)=NO2)CN1C(=O)c1ccccc1", "note": "(stereo partly drawn)", "AC50": "inactive"},
      {"smiles": "CCn1c(SCc2ccc(C(=O)Nc3nccs3)cc2)nnc1-c1ccc(NC(C)=O)cc1", "AC50": "12.6 µM (active)"},
      {"smiles": "COc1ccc(NC(=S)Nc2ncccc2C)c(OC)c1", "AC50": "1.12 µM (active)"},
      {"smiles": "O=C(NCc1ccccc1)C(c1ccc(F)cc1)N(Cc1ccco1)C(=O)c1ccccn1", "note": "(stereo not drawn)", "AC50": "inactive"},
      {"smiles": "CO/N=C(\\C)CCN1CCCc2nc(C)c(C)cc21", "activity, negative = inhibition": "2.07% [at 11.4 µM]"},
      {"smiles": "CNc1cc(-c2ccccc2C(F)(F)F)ncn1", "AC50": "15.8 µM (active)"},
      {"smiles": "Cc1ccccc1C(=O)c1c[nH]c(C(=O)NCc2cccs2)c1", "AC50": "10 µM (active)"},
      {"smiles": "COc1ccc(/C=N/n2c(C)nnc2C)c(OC)c1", "AC50": "14.1 µM (active)"},
      {"smiles": "Cc1nc2c(C#N)c(C)[nH]n2c(=O)c1Cc1ccccc1", "AC50": "inactive"},
      {"smiles": "COC(=O)c1c(NC(=O)c2ccco2)sc2c1CCC2", "AC50": "0.891 µM (active)"},
      {"smiles": "Cc1cc(C=O)c(C)n1-c1ccc(NC2CCCC2)c([N+](=O)[O-])c1", "AC50": "0.447 µM (active)"},
      {"smiles": "COc1cccc(Cn2c(=O)c(-c3cccc(C#N)c3)nc3cnc(Nc4ccccc4)nc32)c1", "AC50": "inactive"},
      {"smiles": "CCOC(=O)c1oc2ccccc2c1NC(=O)c1ccc(S(=O)(=O)N(C)C)cc1", "AC50": "12.6 µM (active)"},
      {"smiles": "Nc1ccc2[nH]cc(CCC(=O)O)c2c1", "activity, negative = inhibition": "-8.18% [at 11.4 µM]"},
      {"smiles": "CC(=O)c1sc(NC(=O)C(C)C)nc1C", "AC50": "10 µM (active)"},
      {"smiles": "C[N+](C)(C)CC[N+]1(C)Cc2c(Cl)c(Cl)c(Cl)c(Cl)c2C1", "AC50": "inactive"},
      {"smiles": "O=C(O)C[n+]1ccccc1", "activity, negative = inhibition": "-7.86% [at 11.4 µM]"},
      {"smiles": "CCOc1ccc(C(F)(F)F)cc1NC(C)=O", "AC50": "0.1 µM (active)"},
      {"smiles": "Nc1ccn([C@@H]2O[C@H](COC(=O)C34CC5CC(CC(C5)C3)C4)[C@@H](O)[C@@H]2O)c(=O)n1", "activity, negative = inhibition": "-18.7% [at 2.29 µM]"},
      {"smiles": "O=C(CC1(O)CCCCC1)OC1CCCC1", "activity, negative = inhibition": "-12.2% [at 11.4 µM]"},
      {"smiles": "COc1ccc(O[C@H]2C=C[C@@H](c3ccccc3)O[C@H]2COC(=O)CC/C(C)=N\\O[C@@H](C)CN2CCCc3nc(C)c(C)cc32)cc1", "activity, negative = inhibition": "2.58% [at 11.4 µM]"},
      {"smiles": "COc1ccc(C(C(=O)NC2CCCCC2)N(C(=O)c2sc(C)nc2C)c2ccc(OC)cc2)cc1", "note": "(stereo not drawn)", "AC50": "inactive"},
      {"smiles": "CCOC(=O)C1=C(CSc2nc(-c3ccccc3)ccc2C#N)OC(N)=C(C#N)C1c1ccc(OC)cc1", "note": "(stereo not drawn)", "AC50": "2 µM (active)"},
      {"smiles": "Cc1noc(NS(=O)(=O)c2ccc(N/C=C\\C(=O)c3ccc4c(c3)OCO4)cc2)c1C", "AC50": "inactive"},
      {"smiles": "Nc1nc2c(ncn2COC(CO)CO)c(=O)[nH]1", "AC50": "inactive"},
      {"smiles": "CC(=O)Nc1c(S(=O)(=O)c2ccccc2)c2nc3ccccc3nc2n1Cc1ccccc1", "AC50": "inactive"},
      {"smiles": "CCOC(=O)N1CCN(C(=O)c2ccc3nc(N4CCC(C)CC4)sc3c2)CC1", "AC50": "inactive"},
      {"smiles": "Oc1cccc2ccc(SSc3ccc4cccc(O)c4n3)nc12", "AC50": "3.16 µM (active)"},
      {"smiles": "Cc1ccc(S(=O)(=O)Oc2ccc(C3C4=C(CCCC4=O)OC4=C3C(=O)CCC4)cc2)cc1", "AC50": "inactive"},
      {"smiles": "CN(C)c1ccc(-c2nc(Nc3ccncc3)c3ccccc3n2)cc1", "AC50": "0.501 µM (active)"},
      {"smiles": "O=C(Nc1cccc(C(F)(F)F)c1)N(Cc1ccc(Cl)cc1)CC(O)C(F)(F)F", "note": "(stereo not drawn)", "AC50": "12.6 µM (active)"},
      {"smiles": "Nc1cccc2cc(S(=O)(=O)Nc3ccc(C(=O)O)cc3)ccc12", "activity, negative = inhibition": "2.54% [at 11.4 µM]"},
      {"smiles": "C[N+]1(C)C[C@@H](O)C[C@@H]1C(=O)[O-]", "AC50": "inactive"},
      {"smiles": "Cc1[nH]c2ccccc2c1C(c1ccccn1)N1CCC(C)CC1", "note": "(stereo not drawn)", "AC50": "inactive"},
      {"smiles": "COc1ccc(OC)c(/C=N/NC(=O)c2csc3ccccc23)c1", "AC50": "3.16 µM (active)"},
      {"smiles": "N#Cc1ccc(CN2CC3(CCN(C(=O)c4cc(C(F)(F)F)cc(C(F)(F)F)c4)CC3)C2)cc1", "AC50": "inactive"},
      {"smiles": "Cc1noc(C)c1C(=O)N1CCC2(CC1)CN(c1ccccc1)C2", "AC50": "inactive"},
      {"smiles": "Cc1cc(S(=O)(=O)NCCN(C)C)c(C)s1", "AC50": "inactive"},
      {"smiles": "CCOc1cccc(NC(=O)CSc2nc(C)c3c(c2C#N)CCCC3)c1", "AC50": "inactive"},
      {"smiles": "CCCCN(CC)S(=O)(=O)N1CCC(C(=O)NCCCN2CCOCC2)CC1", "AC50": "inactive"}
    ]}
  ]
}
